Bioassay records from PubChem BioAssay.
An excerpt weighted towards active compounds, which were near 13% of everything screened.
CHX counter: Cycloheximide Counterscreen for Small Molecule Inhibitors of Shiga Toxin; cell reporter, cycloheximide protein synthesis inhibition counterscreen; max response, %; 300,000 compounds, 12% hits; AID 2314, 2010; in the data active = max response mostly above about 13%, no sharp cut-off; inactive = mostly below about 14%; note: read at 38.3 µM for the half of the compounds with a filed dose; 0% is about no effect
LASV entry inh: qHTS for Inhibitors of binding or entry into cells for Lassa Virus; Lassa virus pseudotype entry inhibition, cell reporter; Potency, µM (series often up to 37.9 µM), without a hit: at the top dose activity change, negative = inhibition, hits mostly inhibitors; 300,000 compounds, 1.2% hits; AID 540256, 2011; calls by dose curve; tested in HEK293 cells; note: potency is the fitted concentration of half-maximal effect; % is set by controls: 0 for no effect and ±100 for the full control effect; nearly all actives have a fitted effect of over 50% in size
FMDV inh: High Throughput Screening for Foot and Mouth Disease Virus Antivirals. AID 1159524, 2015. Potency, µM (doses to about 57.9 µM), for the others: at the highest dose activity change, negative = inhibition, actives largely listed as inhibitors. 410,000 compounds, 1.2% hits. FMDV antiviral cell-based qHTS; calls by dose curve; tested in HEK293T cells; note: read-out not given here; potency is the fitted concentration of half-maximal effect; % is set by controls: 0 for no effect and ±100 for the full control effect; nearly all actives have a fitted effect of over 45% in size
Shiga toxin inh: A qHTS for Small Molecule Inhibitors of Shiga Toxin. Vero cells, Shiga toxin protein synthesis inhibition reporter. 290,000 compounds, 9.2% hits. AID 2315, 2010. inhibition, % at 38.7 µM; in the data active = inhibition mostly above about 28%, no sharp cut-off; inactive = mostly below about 43%; note: 0% is about no effect
MARV entry inh: qHTS for inhibitors of binding or entry into cells for Marburg Virus; Marburg virus pseudotyped entry inhibition, cell reporter; 300,000 compounds, 1.8% hits; Potency, µM (series often up to 37.8 µM), for the others: at the top dose activity change, negative = inhibition, usual class: inhibitors; calls by dose curve; tested in HEK293 cells; note: potency is the fitted concentration of half-maximal effect; % is set by controls: 0 for no effect and ±100 for the full control effect
HCV inh: qHTS Assay for Inhibitors of Hepatitis C Virus (HCV); Huh7.5.1 HCVcc-Cre infection, luciferase reporter, 44 h; Potency, µM (titrated, usually from 41.8 µM), for the others: at the top dose activity change, negative = inhibition, hits mostly inhibitors; 340,000 compounds, 3.4% hits; AID 651820, 2012; active = well fitted inhibition curve with a large enough effect; inconclusive = small, poorly fitted or top-dose-only effect, or another doubt; inactive = no such curve, though single readings can be large or run the other way; note: potency is the fitted concentration of half-maximal effect; % is set by controls: 0 for no effect and ±100 for the full control effect
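Cells (1,000/well) were plated 4 h before compound, then infected with HCVcc-Cre virus (~0.5 moi). After 44 h further culture, infection was read as luciferase luminescence following a 15 min substrate incubation at room temperature.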
An asterisk follows results filed as active; ? = inconclusive; · = no result shown; [ ] = another dose, or the depositor's remark.

SMILES	CHX counter	LASV entry inh	FMDV inh	Shiga toxin inh	MARV entry inh	HCV inh
Cc1cccc(COc2ncnc3nc[nH]c23)c1	15	?	-4%	35*	-2%	4µM*
CS(=O)(=O)CCNCc1ccc(-c2ccc3ncnc(Nc4ccc(OCc5cccc(F)c5)c(C(F)(F)F)c4)c3c2)o1	·	20µM*	·	·	·	·
COc1cccc(Nc2cc(C)nc3nc(C)nn23)c1	-2	·	4%	-11	·	-15%
O=C(COc1ccc(Br)cc1)c1ccc2c(c1)CCCC2	-3	-11%	-22%	-5	-4%	-18%
Cc1ccc(NC(=O)c2cc(-c3ccco3)on2)cc1C	38*	?	50%	99*	12%	-6%
O=C(Nc1ncccc1O)c1cccc(S(=O)(=O)N2CCN(c3ccc(F)cc3)CC2)c1	·	-2%	-20%	·	-1%	-10%
C/C(=N\NC(=O)c1nnn(-c2nonc2N)c1CN(C)c1ccccc1)c1ccccn1	2	·	-10%	-16	·	4.5µM*
C/C(=N/Nc1ccc([N+](=O)[O-])cc1)c1c[nH]c2ccccc12	27*	·	31%	34*	·	?
O=C(NCc1ccccc1)c1ccccc1OCC(=O)N1CCCCC1	1	-6%	15%	-10	-5%	12%
CCOc1ccc(-c2nc(CSCC(=O)NC3CC3)c(C)o2)cc1	22*	·	19%	2	·	-26%
Cc1cc(NC(=O)NC(=O)c2cccc(OC(F)(F)C(F)F)c2)n[nH]1	27*	11%	38%	69*	11%	-8%
CCOC(=O)n1c(=O)n(C)c2ccc(Br)cc21	-4	-3%	-13%	-8	-9%[46.1 µM]	-1%
O=C(NNC(=S)Nc1ccccc1Cl)c1ccncc1	15*	22%	14%	80	-9%[46.1 µM]	0%
COc1cc(/C=N/c2oc(-c3ccccc3)cc2C#N)ccc1O	19*	11%	13%	28	3%	2%
COCC1CCN(C(=O)c2ccc3oc(CCCc4ccccc4)nc3c2)C1 (centres undefined)	29*	5%	20%	39	-16%	-25%
CCCOc1ccccc1/C=N/Nc1ccnc(=O)[nH]1	6	-20%	2%	3	3%	?
O=C(O)c1ccc(/C=N/Nc2ncc(Cl)cc2Cl)cc1	21	·	44%	65*	·	24%
Cc1cc(C)c(O)c(-c2cc(C(=O)Nc3cccnc3)[nH]n2)c1	29*	25%	-21%	98*	?	?
CC(C)[C@@]1(NC(=O)[C@@H]2C[C@@H]3c4cccc5[nH]cc(c45)C[C@H]3N(C)C2)O[C@@]2(O)C3CCCN3C(=O)[C@H](Cc3ccccc3)N2C1=O (some centres undefined)	·	-40%	·	·	5.6µM*	·
COC(=O)c1c(NC(=O)COc2ccc(Cl)cc2)sc(C)c1C	·	15%[46.1 µM]	-6%	·	0%[46.1 µM]	·
CC(C)(C)C(=O)Nc1ccc(C(=O)Nc2cccnc2)cc1	43*	?	22%	52	-2%	-1%
CCOc1ncccc1C(=O)OCc1csc(CC(=O)Nc2ccccc2C)n1	·	·	-10%	·	·	-24%
CCCOC(=O)c1ccc(NC(=O)c2cc(Cl)ccc2OC)cc1	-4	-6%	0%	-10	21%	0%
CC(=O)c1cccc(N2C(=NC(=O)CCc3ccccc3)SC3CS(=O)(=O)CC32)c1 (centres undefined)	-5	·	-12%	-11	·	-2%
Cc1ccnc(N2CCCC(C(=O)Nc3nnc(C)s3)C2)n1 (centres undefined)	-1	5%	-15%	-4	-4%	16%
SMILES	CHX counter	LASV entry inh	FMDV inh	Shiga toxin inh	MARV entry inh	HCV inh
O=C1NC[C@H](Cc2ccccc2)N(CC2CCN(CCc3ccccc3)CC2)C1=O	·	·	-12%	·	·	-15%
O=C(Nc1ccccc1)OCCCCCOC(=O)Nc1ccccc1	-4	·	-30%	·	·	?
CCc1nnc(NC(=O)c2ccc3c(c2)C(=O)N(C(C)(C)C)C3=O)s1	17*	-6%	43%	38	?	12%
O=C(c1cc2cc(Br)ccc2o1)N1CCOCC1	19*	-19%	0%	50*	-16%	15%
COc1cccc(CNc2ccc3c(c2)CCC3)c1	118*	4%	·	153*	-4%	-4%
Cc1cc(/C=C2\SC(=S)NC2=O)c(C)n1-c1ccc(O)cc1	38*	·	-2%	52*	·	-10%
CN(C)c1ccc(-c2nc(NCc3cccnc3)c3ccccc3n2)cc1	·	·	36%	·	·	·
Cc1cc(F)ccc1-c1cc(C(=O)NCc2ccco2)[nH]n1	·	·	32%	·	·	·
COc1ccc2nc(N/C(N)=N/C(=S)Nc3ccc(C)c(C)c3)nc(C)c2c1	3	2%	·	-9	3%	4µM*
COc1ccc(CCNCc2ccc(SC)cc2)cc1	-1	17%	·	-8	?	21%
COc1ccc([N+](=O)[O-])cc1Nc1ncnc2ccccc12	-6	-1%	-16%	-9	-5%	?
COc1ccc(C(=O)COC(=O)c2ccccc2O)c(OC)c1	·	·	40%	·	·	?
Cn1c2ccccc2c(=O)c2cc(C#Cc3ccccn3)ccc21	23*	·	67%	11	·	0%
Cc1ccc(SCC(=O)NCc2ccccc2)cc1	21*	·	44%	71*	·	-1%
O=C(COC(=O)C1CC2C=CC1C2)Nc1ccccc1F (centres undefined)	38*	9%	80%	72*	19%[46.1 µM]	11%
COc1ccc(/C=N/c2c(-c3ccco3)nc3ccccn23)cc1OC	-5	4%	-13%	-5	21%	23%
O=C(Cl)COCc1ccccc1	-6	·	·	-5	·	·
Cc1cc(C)nc(N/N=C/C2=C(N3CCOCC3)C(=C/c3ccccc3)/CC2)n1	5	?	28µM*	20	?	?
Cc1cccc(NC(=O)CCN2C(=O)C3C4C=CC(C4)C3C2=O)c1 (centres undefined)	9	-17%	12%	-19	14%	17%
O=C(NNC(=S)Nc1ccc(Cl)cc1Cl)c1ccncc1	14*	19%	30%	31	?	14%
Nc1c2c(nc3ccc(Br)cc13)N(C1CCCCC1)CC2	6	·	·	-4	·	·
